± gives the standard deviation.
Tests used:
[1] = tested on: MILI (PIWIL2) piRISC loaded with L1MC piRNA (26 nt); test: pre-steady-state target cleavage rate (min^-1); guide: L1MC piRNA 5'p-UAACUAAAUACUAUGCAAGCUGUAGG; higher = faster piRNA-guided slicing of the target
How it was run: (§1)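 Cleave-'n-Seq reactions paired 0.1 nM transcribed, DNA-blocked target RNA library with 1 nM active affinity-purified piRISC holding one synthetic guide, plus or minus 500 nM GTSF1 partner protein, in HEPES–potassium acetate buffer at 33 °C for 0–8 or 0–960 min. After sequencing of uncleaved targets and normalisation to depth and weakly complementary targets, the pre-steady-state cleavage rate was taken from a burst-and-steady-state fit. Three trials were pooled, and k3 was capped at 0.0001 min^-1.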

[2] = tested on: EfPiwi piRISC loaded with L1MC piRNA (26 nt); test: pre-steady-state target cleavage rate (min^-1); auxiliary factor: 500 nM Ephydatia muelleri Gtsf1; guide: L1MC piRNA 5'p-UAACUAAAUACUAUGCAAGCUGUAGG; MIWI and MILI are mouse PIWI proteins and EfPiwi is from a freshwater sponge; tags in brackets are library labels; higher = faster piRNA-guided slicing of the target
How it was run: as §1

[3] = auxiliary factor: 500 nM mouse GTSF1
[4] = auxiliary factor: none (no GTSF1)

Sequence	pre-steady-state target cleavage rate [1, 3]	pre-steady-state target cleavage rate [1, 4]	pre-steady-state target cleavage rate [2]
UCCUCCUACAGCUAGCAUAGUAUUUAGUAA	0.199 ± 0.023	0.00331 ± 0.0021	0.005 ± 0.0022
UCCUCCUUCAGCUUGCAAAGUAUUUAGUUA	0.162 ± 0.015	0.00632 ± 0.0021	0.0828 ± 0.021
UCCUGCUACAGUUGCAUAGUAUUUAGUUA	0.256 ± 0.019	0.0103 ± 0.0022	0.0766 ± 0.022
UCCUGGAACAGCUUGCAAUGUAUUUAGUUA	0.0726 ± 0.0083	0.00437 ± 0.002	0.00454 ± 0.0035
UCCUGGAUCAGCUUGCAUUGUAUUAAGUUA	0.142 ± 0.016	0.00356 ± 0.0025	0.00314 ± 0.0017
UCCUGCUACUGCUUGCAUAGAAUUUAGUUA	0.045 ± 0.0093	0.00256 ± 0.002	0.00563 ± 0.002
UCCUCCUACAGGAUGCAUAGUAUUUAGUAA	0.23 ± 0.017	0.00422 ± 0.0022	0.0119 ± 0.0048
UCCUGGAACAGGUUGCAUAGUAUUUAGUUA	0.308 ± 0.018	0.0111 ± 0.0022	0.0388 ± 0.0088
UCCUGGUACAGCUUGCAUGUAUUUAGUUA	0.0383 ± 0.0075	0.00417 ± 0.0024	0.0036 ± 0.0031
UCCUGGAACAGCUUGCAGAGUAUUUAGUUA	0.193 ± 0.019	0.00795 ± 0.0019	0.012 ± 0.003
UCCUGGAUGUCGACGCAUAGUAUUUAGUUA	0.0214 ± 0.0042	0.00381 ± 0.0021	0.00545 ± 0.0032
UCCUGGUACAGGUUGCAUAGUAUUAAGUUA	0.326 ± 0.072	0.00893 ± 0.0037	0.00485 ± 0.0027
UCCUCCUACAGGUUGCAUAGUAUUAAGUUA	0.212 ± 0.027	0.00545 ± 0.0022	0.00576 ± 0.0023
UCCUGCUACAGCUUGCUUAGUAUUUAGUAA	0.119 ± 0.015	0.00316 ± 0.0023	0.00437 ± 0.0017
UCCUCCAACAGCUUGCAUUGUAUUUAGUUA	0.257 ± 0.018	0.00746 ± 0.0023	0.0205 ± 0.0058
UCCUGGAACAGCUUUGCAUAGUAUUUAGUUA	0.248 ± 0.016	0.00711 ± 0.0027	0.0309 ± 0.0082
UCCUGCAUCAGCUUGCAUAGUAUUUAGUUA	0.322 ± 0.021	0.00843 ± 0.0023	0.0591 ± 0.011
UCCUGGAUCAGCUUGCAUAGUAUUUAGGUA	0.0936 ± 0.021	0.00336 ± 0.0026	0.00436 ± 0.002
UCCUGCUACAGCUUGCAUCGUAUUUAGUUA	0.168 ± 0.022	0.006 ± 0.0019	0.0091 ± 0.0022
UCCUGGAUCUGCUUGCAAAGUAUUUAGUUA	0.0598 ± 0.013	0.0085 ± 0.0023	0.0405 ± 0.011
UCCUGGAACAGGCUUGCAUAGUAUUUAGUUA	0.219 ± 0.019	0.0094 ± 0.0029	0.0145 ± 0.0037
UCCUGGAACAGCAUGCAUAGUAAUUAGUUA	0.225 ± 0.017	0.00873 ± 0.0024	0.0139 ± 0.0048
UCCUCCUACAGCUUGCUUAGUUUUUAGUUA	0.0513 ± 0.01	0.00379 ± 0.0023	0.00738 ± 0.0023
UCCUCCUACAGCUUGCAUAGUAAUUUAGUUA	0.199 ± 0.019	0.00674 ± 0.0025	0.00821 ± 0.0033
UCCUGCUAGAGCUUGCAUAGUAUUAAGUUA	0.256 ± 0.033	0.00303 ± 0.0024	0.00624 ± 0.0022
UCCUCCUUCAGCUUGCAUAGUAUAUAGUUA	0.216 ± 0.022	0.00364 ± 0.0025	0.0124 ± 0.0058

Sequence	pre-steady-state target cleavage rate [1, 3]	pre-steady-state target cleavage rate [1, 4]	pre-steady-state target cleavage rate [2]
UCCUGGAUCAGCAUGCUUAGUAUUUAGUUA	0.189 ± 0.019	0.00777 ± 0.0024	0.0112 ± 0.0042
UCCUGGAUCAGCUUGCAUAGUAUGUAGUUA	0.202 ± 0.018	0.00457 ± 0.0024	0.0171 ± 0.0042
UCCUGGAUCAGCUCGCAUAGUAUUUAGUUA	0.284 ± 0.019	0.00608 ± 0.0029	0.0549 ± 0.013
UCCUGGAACAGUUGCAUAGUAUUUAGUUA	0.2 ± 0.014	0.00668 ± 0.0022	0.0543 ± 0.013
UCCUCCUACAGCUUGACAUAGUAUUUAGUUA	0.267 ± 0.018	0.00554 ± 0.0024	0.016 ± 0.0056
UCCUCCUACACCUUGCUUAGUAUUUAGUUA	0.193 ± 0.022	0.00665 ± 0.0019	0.00914 ± 0.0039
UCCUGGAACUGCUUGCAUAGUAUUUAGUAA	0.171 ± 0.015	0.00419 ± 0.0025	0.00308 ± 0.0023
UCCUGCUACACGAUGCAUAGUAUUUAGUAA	0.257 ± 0.032	0.00703 ± 0.0026	0.00352 ± 0.0024
UCCUCCUACAGCUUGCAUAGUACUUAGUUA	0.277 ± 0.018	0.00759 ± 0.002	0.013 ± 0.0053
UCCUCCUACAGCUUGCAAGUAUUUAGUUA	0.155 ± 0.017	0.00449 ± 0.0021	0.00641 ± 0.0026
UCCUGGAUGAGCUUGCAUAGUAUGUUAGUUA	0.157 ± 0.021	0.0093 ± 0.0029	0.00879 ± 0.0036
UCCUGGAUGAGCUUGGAUAGUAAUUAGUUA	0.1 ± 0.02	0.00311 ± 0.0026	0.00302 ± 0.0021
UCCUGGUAGACCUUGCAUAGUAUUUAGUUA	0.221 ± 0.022	0.00488 ± 0.0036	0.0182 ± 0.0065
UCCUGCUAGAGCAUGCAUAGUAUUUAGUUA	0.226 ± 0.018	0.00708 ± 0.0024	0.00618 ± 0.0015
UCCUGGUUCAGCUUGCAUAGUAUUAAGUUA	0.186 ± 0.029	0.00855 ± 0.0027	0.00579 ± 0.0021
UCCUCCAACAGCUUGCAUAGUAAUUAGUUA	0.228 ± 0.018	0.0065 ± 0.0021	0.0103 ± 0.0047
UCCUCCUACAGCUUGCAUAGUAUUAUAGUUA	0.258 ± 0.019	0.00434 ± 0.0022	0.00777 ± 0.0033
UCCUGCGUACAGCUUGCAUAGUAUUUAGUUA	0.314 ± 0.021	0.0109 ± 0.0033	0.0434 ± 0.012
UCCUGCUACACGUUGCAUAGUAUUUAGUUA	0.289 ± 0.026	0.0118 ± 0.0026	0.0175 ± 0.0063
UCCUGGAUCACGCUUGCAUAGUAUUUAGUUA	0.205 ± 0.018	0.00715 ± 0.0036	0.223 ± 0.05
UCCUCCUACAGCUUGCAUAGUAUUUGAGUUA	0.199 ± 0.028	0.00484 ± 0.0026	0.00541 ± 0.0025
UCCUGGAUGAGCAAGCAUAGUAUUUAGUUA	0.12 ± 0.014	0.00601 ± 0.0021	0.0118 ± 0.0048
UCCUGGAAGAGCUUGCAUAGUAUUAAGUUA	0.21 ± 0.023	0.00346 ± 0.0028	0.00519 ± 0.0018
UCCUGGAUCAGCUUGCAUAGUAAUAAGUUA	0.189 ± 0.019	0.00409 ± 0.0028	0.00234 ± 0.0018
UCCUCCUACAGGUUGCAUACUAUUUAGUUA	0.0492 ± 0.009	0.00246 ± 0.0023	0.00612 ± 0.0018
